Shh pathway inh: Hedgehog pathway signaling inhibitors, primary screen, luminescence, Shh-LIGHT2 cells, Gli-luciferase; inhibition, % (concentration not given with the values); Shh-LIGHT2 Gli-luciferase reporter, 30 h; 22,000 tested, 2.1% active;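 active means mean inhibition across valid replicates above about 65%, limit read from the data; inconclusive means mean under the limit, yet half or more replicates past it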;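 further: pathway switched on by Shh-conditioned medium diluted 1 in 25 in low serum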
BJeLR viab HTS: BJeLR cell viability loss, primary screen, luminescence, CellTiterGlo ATP; 30,000 tested, 0.64% active; BJeLR fibroblasts viability, 48 h; HRASV12, hTERT and SV40 LT/ST transformed; viability loss activity score, % (no concentration beside the values); AID 2275, 2010; in the data active means viability loss activity score above about 50%; inconclusive means no clear call, values can overlap the other calls; inactive means below about 35%;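 further: higher score means fewer live cells and less ATP luminescence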
Starred values were filed as active, the others as inactive; ? = inconclusive; · = no result shown; ! = not active in a repeat. The entries come from a sample that favours hits as a whole.

SMILES | Shh pathway inh | BJeLR viab HTS
CCn1cnc2c(Nc3cccc(Cl)c3)nc(N[C@@H]3CCCC[C@@H]3N)nc21 | 73* | 57*
CN(C(=O)c1ccc(Cl)cc1)c1ccc(Cl)cc1C(=O)c1ccccc1 | · | 2
N#CC(C#N)=Cc1cc(O)c(O)c(O)c1 | 42 | 1
CC1=CC(=O)C2=C(C)C[C@H](O)[C@@H]3[C@H](OC(=O)[C@@H]3C)[C@@H]12 | -18 | ·
Cc1ccc(S(=O)(=O)N2CCCCC2)cc1C(=O)Oc1cccc2cccnc12 | -14 | -4
CC(=O)OC1CCC2(C)C(=CCC3C4CCC(=O)C4(C)CCC32)C1 (configuration not stated) | -9 | -1
COc1cccc(N2CCNCC2)c1 | · | 3
CC1=CC2OC3[C@H](O)C[C@@](C)([C@]34CO4)[C@@]2(CO)[C@H](O)C1=O (some centres not stated) | 40 | 74*
CO[C@H]1[C@H](O)[C@H](O[C@H]2CC[C@]3(C)C4CC[C@]5(C)C(C6=CC(=O)OC6)CC[C@]5(O)C4CC[C@@H]3C2)O[C@@H](C)[C@@H]1O (some centres not stated) | -5 | 111*
C[C@@H]1O[C@@H](O[C@@H]2C=C3CCC4C(CC[C@]5(C)[C@@H](c6ccc(=O)oc6)CC[C@]45O)[C@@]3(C)CC2)[C@H](O)[C@H](O)[C@H]1O (some centres not stated) | -21 | 121*
COc1ccc2c(c1)[C@]13CCCC[C@H]1[C@H](C2)N(C)CC3 | 20 | -2
C=CC1CN2CCC3(C(=O)Nc4ccccc43)C2CC1/C(=C/OC)C(=O)OC (configuration not stated) | 10 | 0
COc1cc(C(=O)O[C@H]2[C@@H]3C=CO[C@@H](O[C@@H]4O[C@H](CO)[C@@H](O)[C@H](O)[C@H]4O)[C@@H]3[C@@]3(CO)O[C@@H]23)ccc1O | -26 | -2
CC1(C)C(C(=O)Nc2nccs2)C1(C)C | -30 | -4
CC(O)CN1CC2CC(C1)c1cccc(=O)n1C2 (configuration not stated) | · | -1
CCC1(CC)OC(c2cccnc2)Nc2ccccc21 (configuration not stated) | · | 0
CNc1ccc2oc(C[C@@H]3OC4(CC[C@@H]3C)O[C@H](C(C)C(=O)c3ccc[nH]3)[C@H](C)C[C@H]4C)nc2c1C(=O)O (some centres not stated) | 104* | 72*
Cc1ccc(NC(=O)c2cccc(OC(=O)N(C)c3ccccc3)c2)cc1C | 76* | 0
CC(C)Sc1nnc(OC(=O)N(C)C)n1-c1cccc(C(F)(F)F)c1 | · | -6
C/C=C(/C)C(=O)O[C@H]1C(C)=C2[C@H]([C@@H]1OC(=O)CCCCC)[C@@](C)(OC(C)=O)C[C@H](OC(=O)CCC)[C@@]1(O)[C@H]2OC(=O)[C@@]1(C)O | 105* | 26
C=C1[C@@H](C)[C@H]2[C@H](Cc3ccccc3)NC(=O)[C@]23OC(=O)/C=C\[C@H](O)CCC[C@@H](C)C/C=C/[C@H]3[C@@H]1O | 65* | 39
CC1(C)C(=O)C=C[C@@]2(C)C1C(=O)C(=O)[C@]1(C)C2CC[C@@]2(C)[C@H](c3ccoc3)C[C@H]3O[C@]321 (some centres not stated) | -14 | 27
O=C(CC[N+](=O)[O-])OC[C@H]1O[C@@H](O)[C@H](OC(=O)CC[N+](=O)[O-])[C@@H](OC(=O)CC[N+](=O)[O-])[C@@H]1OC(=O)CC[N+](=O)[O-] | 41 | 2
CC1(C)C(C(=O)Nc2ccc(S(=O)(=O)c3ccc(NC(=O)C4C(C)(C)C4(C)C)cc3)cc2)C1(C)C | -20 | 2
N#CC(c1ccccc1)c1ccccc1 | · | -6
CCc1ccc(CN2CCN(Cc3ccc(CC)cc3)CC2)cc1 | · | 4
O=C(c1cnn(-c2ccccc2)c1-n1cccc1)N1CCC2(CC1)OCCO2 | · | -2
CCSc1nc2ccccc2c(=O)n1-c1cccc(OC)c1 | · | 0
CC1=CC2/C=C(\C)CCC(O)C(O)/C=C/C(=O)C23C(=O)NC(CC(C)C)C3C1C (configuration not stated) | 71* | 96*
Cc1nc(-c2ccccc2)nc(OC(=O)N(C)C)c1Oc1cccc(C(F)(F)F)c1 | · | 3

Assay outcomes deposited in PubChem BioAssay by Broad Institute.
